We go through 3 compounds from PubChem BioAssay (EPA / NIEHS).

More than one record can exist for a structure, and the calls need not agree. Calls of active or inactive are those of the source. Rule for the calls: active = hit-call score of the fitted dose curve at least 0.9, where 1 is the maximum; inactive = score below 0.9.

Read-out in assay [1]: Decorin, DCN (gene 1634)
The assay is described as follows: BSK_MyoF_Decorin: BioMAP Diversity Plus: MyoF Assay for Decorin Biomarker Activity (AID 2284265). The following applies: primary human lung fibroblasts. Summed up:
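Human lung fibroblast cultures were dosed for 24 h, and decorin was then measured by ELISA. Parallel cultures were stained with sulforhodamine B for total protein as a cytotoxicity check. Gain of signal was fitted relative to DMSO.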

Read-out in assay [2]: KRT18 (gene 3875)
The assay is described as follows: BSK_BF4T_Keratin818: BioMAP Diversity Plus: BF4T Assay for Keratin 818 Biomarker Activity (AID 2284266). The following applies: primary human bronchial epithelial cells with fibroblasts. In a few lines:
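Keratin 8/18 levels quantified by ELISA after 24 h chemical treatment of bronchial epithelial cell/dermal fibroblast co-cultures, fitted in positive direction relative to DMSO. Parallel SRB staining tracks overt cytotoxicity.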

The nature of assay [3]: BSK_MyoF_SRB: Viability Assessment in the BioMAP Diversity Plus: MyoF Assay (AID 2284267).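 Note: total protein by SRB absorbance in parallel cultures as cytotoxicity measure; cells assessed 24 h after compound addition.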 The following applies: primary human lung fibroblasts. In a few lines:
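In this viability endpoint, fibroblasts from human lung are treated for 24 h, TCA-fixed, SRB-stained (0.1%) and read at 560 nm. Gain of signal relative to DMSO defines activity.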

Read-out in assay [4]: Matrix Metallopeptidase 1 (MMP1), MMP1 (gene 4312)
The assay is described as follows: BSK_MyoF_MMP1: BioMAP Diversity Plus: MyoF Assay for Matrix Metallopeptidase 1 (MMP1) Biomarker Activity (AID 2284268). The following applies: primary human lung fibroblasts. Summed up:
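Human lung fibroblast primary cells; MMP1 measured by ELISA 24 h after dosing, fitted in the positive direction relative to DMSO. Parallel SRB staining (0.1%, after 10% TCA fixation, 560 nm) assesses overt cytotoxicity.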

Read-out in assay [5]: TIMP metallopeptidase inhibitor 1 (TIMP1), TIMP1 (gene 7076)
The assay is described as follows: BSK_MyoF_TIMP1: BioMAP Diversity Plus: MyoF Assay for TIMP metallopeptidase inhibitor 1 (TIMP1) Biomarker Activity (AID 2284269). The following applies: primary human lung fibroblasts. In a few lines:
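Fibroblasts from human lung are dosed with chemical, cultured 24 h, and assayed for TIMP-1 by ELISA. Increases over the DMSO baseline are scored, with SRB total-protein staining run in parallel for cytotoxicity.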

Read-out in assay [6]: Matrix Metallopeptidase 3 (MMP3), MMP3 (gene 4314)
The assay is described as follows: BSK_BF4T_MMP3: BioMAP Diversity Plus: BF4T Assay for Matrix Metallopeptidase 3 (MMP3) Biomarker Activity (AID 2284271). The following applies: primary human bronchial epithelial cells with fibroblasts. Summed up: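 MMP-3 level read by ELISA after 24 h chemical exposure of bronchial epithelial cell/dermal fibroblast co-cultures, fitted upward relative to DMSO. Parallel cultures stained with 0.1% SRB after TCA fixation gauge overt cytotoxicity.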

Read-out in assay [7]: Tissue plasminogen activator (tPA), PLAT (gene 5327)
The assay is described as follows: BSK_BF4T_tPA: BioMAP Diversity Plus: BF4T Assay for Tissue plasminogen activator (tPA) Biomarker Activity (AID 2284272). The following applies: primary human bronchial epithelial cells with fibroblasts. Summed up: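 tPA level quantified by ELISA at 24 h post-treatment in bronchial epithelial/dermal fibroblast co-cultures, gain of signal scored against DMSO baseline. Parallel cultures stained with 0.1% SRB (560 nm) to flag overt cytotoxicity.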

A short description of assay [8]: BSK_BF4T_SRB: Viability Assessment in the BioMAP Diversity Plus: BF4T Assay (AID 2284274). The following applies: primary human bronchial epithelial cells with fibroblasts. In a few lines: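 Cytotoxicity measured as total protein: cells fixed with 10% TCA, stained with 0.1% SRB, read at 560 nm. Bronchial epithelial/dermal fibroblast co-culture, 24 h after dosing, with positive-direction fitting relative to DMSO.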

Read-out in assay [9]: urokinase Plasminogen Activator (uPA), PLAU (gene 5328)
The assay is described as follows: BSK_BF4T_uPA: BioMAP Diversity Plus: BF4T Assay for urokinase Plasminogen Activator (uPA) Biomarker Activity (AID 2284275). The following applies: primary human bronchial epithelial cells with fibroblasts. Summed up: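 uPA levels measured by ELISA at 24 hours in BF4T cultures (bronchial epithelial cells plus dermal fibroblasts) and compared with DMSO; cytotoxicity tracked in parallel cultures by sulforhodamine B staining.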

Read-out in assay [10]: Matrix Metallopeptidase 9 (MMP9), MMP9 (gene 4318)
The assay is described as follows: BSK_BF4T_MMP9: BioMAP Diversity Plus: BF4T Assay for Matrix Metallopeptidase 9 (MMP9) Biomarker Activity (AID 2284276). The following applies: primary human bronchial epithelial cells with fibroblasts. Summed up: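 MMP-9 levels were measured by ELISA after 24 h exposure of bronchial epithelial cell/dermal fibroblast co-cultures, with DMSO as baseline. Parallel cultures were stained with 0.1% SRB after TCA fixation, read at 560 nm, to flag overt cytotoxicity.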

Read-out in assay [11]: Intercellular Adhesion Molecule 1 (ICAM1), ICAM1 (gene 3383)
The assay is described as follows: BSK_BE3C_ICAM1: BioMAP Diversity Plus: BE3C Assay for Intercellular Adhesion Molecule 1 (ICAM1) Biomarker Activity (AID 2284278).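 Note: cell-surface ICAM-1 protein level quantified by ELISA.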 The following applies: primary human bronchial epithelial cells. Summed up:
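hu bronchial epithelial primary cells, 24 h cpd exposure, ICAM-1 ELISA; gain-of-signal fit vs DMSO baseline.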

Read-out in assay [12]: Interferon-inducible T-cell alpha chemoattractant (ITAC), CXCL11 (gene 6373)
The assay is described as follows: BSK_BE3C_ITAC: BioMAP Diversity Plus: BE3C Assay for Interferon-inducible T-cell alpha chemoattractant (ITAC) Biomarker Activity (AID 2284279). The following applies: primary human bronchial epithelial cells. Summed up: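 BE3C cells (human primary bronchial epithelium), 24 h compound exposure, I-TAC by ELISA, DMSO = negative control/baseline, positive fitting direction.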

Read-out in assay [13]: Interleukin-8 (IL8), CXCL8 (gene 3576)
The assay is described as follows: BSK_BE3C_IL8: BioMAP Diversity Plus: BE3C Assay for Interleukin-8 (IL8) Biomarker Activity (AID 2284280). The following applies: primary human bronchial epithelial cells. Summed up: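 Primary human bronchial epithelial cells (BE3C system) were exposed to test chemical for 24 h, and IL-8 levels were then measured by ELISA. Activity was fitted in the positive (gain-of-signal) direction against a DMSO negative-control baseline.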

Read-out in assay [14]: Epidermal growth factor receptor (EGFR), EGFR (gene 1956)
The assay is described as follows: BSK_BE3C_EGFR: BioMAP Diversity Plus: BE3C Assay for Epidermal growth factor receptor (EGFR) Biomarker Activity (AID 2284281). The following applies: primary human bronchial epithelial cells. Summed up: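 Human primary bronchial epithelial cells were exposed to compound for 24 h, and cell-surface EGFR was then quantified by ELISA. Activity was fitted in the positive direction against the DMSO vehicle baseline.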

Read-out in assay [15]: KRT18 (gene 3875)
The assay is described as follows: BSK_BE3C_Keratin818: BioMAP Diversity Plus: BE3C Assay for Keratin 818 Biomarker Activity (AID 2284282). The following applies: primary human bronchial epithelial cells. Summed up:
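In this multiplexed primary-cell system, bronchial epithelial cells were dosed and harvested at 24 h. Keratin 8/18 was determined by ELISA and analysed for increases over DMSO controls.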

Read-out in assay [16]: Matrix Metallopeptidase 9 (MMP9), MMP9 (gene 4318)
The assay is described as follows: BSK_BE3C_MMP9: BioMAP Diversity Plus: BE3C Assay for Matrix Metallopeptidase 9 (MMP9) Biomarker Activity (AID 2284283). The following applies: primary human bronchial epithelial cells. Summed up: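 Human primary bronchial epithelial cells exposed 24 h to compound. MMP9 quantified by ELISA. SRB total-protein staining of parallel cultures assesses cytotoxicity. Positive-direction fit relative to DMSO.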

Read-out in assay [17]: Plasminogen activator inhibitor-1 (PAI1), SERPINE1 (gene 5054)
The assay is described as follows: BSK_CASM3C_PAI1: BioMAP Diversity Plus: CASM3C Assay for Plasminogen activator inhibitor-1 (PAI1) Biomarker Activity (AID 2284284). The following applies: primary human coronary artery smooth muscle cells.

Read-out in assay [18]: Plasminogen Activator Inhibitor-1 (PAI1), SERPINE1 (gene 5054)
The assay is described as follows: BSK_BF4T_PAI1: BioMAP Diversity Plus: BF4T Assay for Plasminogen Activator Inhibitor-1 (PAI1) Biomarker Activity (AID 2284273). The following applies: primary human bronchial epithelial cells with fibroblasts. In a few lines: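 PAI-1 levels quantified by ELISA 24 h post-dosing in bronchial epithelial cell plus dermal fibroblast cultures. Signal gain referenced to DMSO baseline. Sulforhodamine B total-protein staining of parallel wells checked cytotoxicity.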

Read-out in assay [19]: Interleukin-8 (IL8), CXCL8 (gene 3576)
The assay is described as follows: BSK_IMphg_IL8: BioMAP Diversity Plus: IMphg Assay for Interleukin-8 (IL8) Biomarker Activity (AID 2284277). The following applies: primary human endothelial cells with macrophages. In a few lines:
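IL-8 levels were measured by ELISA 24 h after dosing in primary human venular endothelial cell–macrophage cultures, referenced to DMSO; parallel SRB staining monitored overt cytotoxicity.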

For `O=C(O)C(F)(F)C(F)(F)C(F)F`, the AC50 in assay [1] was 30 µM (active). Moreover, the outcome in assay [1], in assay [2], in assay [3], in assay [4], in assay [5] and in assay [6] was inactive. Moreover, the result in [7], in [8], in assay [9], in assay [10], in assay [11] and in assay [12] was inactive. In addition, the outcome in [13], in [14], in [15], in assay [16] and in assay [17] was inactive.

As to `N=C(N)C(F)(F)C(F)(F)C(F)(F)C(F)(F)C(F)(F)C(F)(F)C(F)(F)F`, the outcome in assay [1], in assay [2], in assay [3], in [4], in assay [5] and in assay [6] was inactive. The result in assay [7], in [18], in assay [8], in assay [10], in assay [11] and in [13] was inactive. Moreover, the result in assay [14], in assay [15], in assay [16] and in [17] was inactive. In addition, the AC50 was 33.6 µM (active) in assay [6] and 30 µM (active) in [13].

Regarding `O=C(O)C(F)(F)C(F)(F)OC(F)(F)F`, the result in [1], in assay [2], in [3], in [4], in assay [5] and in [6] was inactive. For the same compound, the outcome in assay [7], in assay [18], in assay [10], in assay [19], in assay [11] and in [12] was inactive. Moreover, the result in [13], in assay [14], in [15], in assay [16] and in assay [17] was inactive.
